CD40 NFkB inh – CD40 pathway inhibition in BL2 cells | BL2 NF-kB luciferase reporter, CD40L-induced, 4 h | inhibition, % at 10 µM | 0.94% of 83,000 active | AID 1053188;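 active = mean inhibition of at least 50% with a set share of replicates also reaching that level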;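 note: 0% = neutral control wells and 100% = IKK inhibitor VII at 50 µM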
* marks the source's active call; other numbers are inactive results; ! = not confirmed by another sample; [ ] = another dose, or the depositor's remark. Shown is part of a subset that was picked to be rich in hits.

SMILES	CD40 NFkB inh
C/C(=N\OCC(=O)Nc1nc2ccccc2s1)c1ccccc1	13
c1ccc2nc(-c3nc4ccccc4[nH]3)ccc2c1	78*
Cc1cc(NCCCN2CCOCC2)n2c(nc3ccccc32)c1C#N	-15
COc1ccc(-c2nc(-c3ccccn3)ncc2S(C)(=O)=O)cc1	9
N#C[C@@H]1N[C@H](CO)[C@@H]1c1ccc(C#Cc2ccccc2F)cc1	-43[25 µM]
CCS(=O)(=O)N1Cc2ccccc2CC1C(=O)Nc1nc2ccccc2[nH]1 (configuration not stated)	-83
CC(=O)OCC=C1CCC2C3CCC4=CC(=O)CCC4(C)C3C(O)CC12C (configuration not stated)	7
O=C(c1ccccn1)N1CC[C@@H]2[C@H](CO)Nc3ccc(Br)cc3[C@@H]21	-16[25 µM]
Cc1ccc(OC(=O)CCC(=O)Oc2ccc(C)cc2C)c(C)c1	0
CCCN(CCC)CC1CCCCN1CCNC(=O)N1c2ccccc2C(=O)Nc2cccnc21 (configuration not stated)	-15[25 µM]
CCN(CC)c1c([N+](=O)[O-])ncn1C	4
C[C@H](CO)N1C[C@H](C)[C@@H](CN(C)C(=O)Nc2ccc3c(c2)OCO3)Oc2ccc(NS(=O)(=O)c3cccs3)cc2C1=O	-16[25 µM]
Cc1cc(-c2nc3ccccc3s2)ccc1N	56*
COc1ccc(CNC(=O)N(C)C[C@H]2OCc3ccccc3-c3ccccc3C(=O)N([C@H](C)CO)C[C@H]2C)cc1	-10[25 µM]
O=C(Nc1nccs1)c1cc2c(s1)CCCCC2	92*
COCC#Cc1ccc([C@H]2[C@H]3CN(C(=O)C4CCCC4)CC(=O)N3[C@H]2CO)cc1	-3
CN(C)c1ccc(C=C2C=C(c3ccccc3)OC2=O)cc1	-1
CC(C)C[C@@H](C=O)NC(=O)[C@H](CC(C)C)NC(=O)[C@H](CC(C)C)NC(=O)OCc1ccccc1	64*[25 µM]
Cc1ccccc1S(=O)(=O)N1[C@@H](C#N)[C@@H](c2ccc(C#CC3CCCCC3)cc2)[C@@H]1CO	-10
CCCNC(=O)N1[C@H](CO)[C@H](c2ccccc2-c2ccc(F)cc2)[C@@H]1C#N	28[25 µM]
O=C(N[C@@H]1C=C[C@@H](CC(=O)N2CCC(Cc3ccccc3)CC2)O[C@@H]1CO)c1cnccn1	-8[25 µM]
CN(CC(=O)N1CCCCC1)S(=O)(=O)c1ccc(Cl)cc1	-8
CCOc1ccc(-n2ccnc(SCC(=O)NCCc3ccccc3)c2=O)cc1	-3
CCN1CCN(C(=O)CN(C)S(=O)(=O)c2ccc(Cl)cc2)CC1	1
COc1ccc([C@@H]2C/C=C\C[C@@H](c3ccc4c(c3)OCO4)NC(=O)[C@H](c3ccccc3)CC(=O)N2)c(OC)c1	-2[25 µM]
SMILES	CD40 NFkB inh
COc1ccccc1-c1ccc([C@H]2[C@@H](CO)N(C(=O)NC3CCCCC3)[C@H]2C#N)cc1	-9[25 µM]
Cn1c(-c2ccccc2)c(C(=O)CCl)c2ccccc21	71*
C[C@@H]1CN([C@@H](C)CO)C(=O)c2ccccc2-c2ccccc2CO[C@H]1CN(C)S(=O)(=O)c1ccc([N+](=O)[O-])cc1	2[25 µM]
O=C(O)[C@@H]1[C@@H](CO)[C@@H]2Cn3c(ccc(-c4cccc(F)c4)c3=O)[C@@H]2N1C(=O)c1ccccn1	0[25 µM]
CSc1nnc(CNC(=O)C23CC4CC(CC(C4)C2)C3)n1Cc1ccccc1	8
C=C1CC(Cn2cc(Br)c(=O)[nH]c2=O)(c2ccc(-c3ccccc3)cc2)OC1=O (configuration not stated)	64*
CC(C)(C)C(=O)COC(=O)c1ccc(N)c([N+](=O)[O-])c1	-65
COc1cccc(-c2ccc(C3[C@H]4CNC[C@@H]3N4S(=O)(=O)c3cccc(Cl)c3)cc2)c1 (some centres not stated)	-28
O=C(C[C@@H]1CC[C@H]2[C@@H](COC[C@@H](O)CN2S(=O)(=O)c2cccc(Cl)c2)O1)N1CCOCC1	2[25 µM]
CC(=O)N1[C@H](C(=O)NCC2CC2)[C@@H](CO)[C@@H]2Cn3c(ccc(-c4cccc(F)c4)c3=O)[C@@H]21	6[25 µM]
COc1cccc(C(=O)Nc2ccc3c(c2)C(=O)N(C)[C@H]2CC[C@H](CC(=O)N[C@H](C)c4ccccc4)O[C@H]2CO3)c1	3[25 µM]
C[C@@H]1CN(C)C(=O)c2cccnc2O[C@H]1CN(C)S(C)(=O)=O	35*
CO[C@@H](CN(C)S(=O)(=O)c1ccc(F)cc1)[C@@H](C)CN(C(=O)Nc1ccccc1F)[C@H](C)CO	-3
COc1ccc(-c2c[n+](CC(=O)OC3CC(C)CCC3C(C)C)c3n2CCC3)cc1 (configuration not stated)	79*
O=C(NCC(F)(F)F)[C@@H]1[C@@H](CO)[C@@H]2Cn3c(cccc3=O)[C@H]1N2C(=O)C1CCC1	1
O=C([C@H]1[C@H](CO)[C@H]2Cn3c(cccc3=O)[C@@H]1N2C(=O)c1ccccn1)N1CCCCC1	13[25 µM]

Bioassay records as filed in PubChem.
